Hit rate of the full screen: of about 310,000 compounds, about 3,400 (1.1%) were called active. The sample holds actives, similar compounds and a random draw of the others, so the mix is not that of the screen. Unmarked numbers belong to inactive results.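 Rule for the calls: active = fluorescence ratio B-score at most minus 3 library SDs, with starting brightness B-score within 2 library SDs (cut at about -5.5 in these data); inactive = the rest, inconclusive results apart.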
The molecules below were run against Potassium voltage-gated channel subfamily KQT member 2 (Rattus norvegicus) (UniProt O88943) (assay: rat KCNQ2 potassium channel inhibitors, primary screen, cell-based, CHO-K1, FluxOR thallium flux, B-score (AID 2156)). Details: 20 min, at 10 µM; stronger effect = lower value.
Chain of Potassium voltage-gated channel subfamily KQT member 2 (Rattus norvegicus) (O88943 whole entry, looked up): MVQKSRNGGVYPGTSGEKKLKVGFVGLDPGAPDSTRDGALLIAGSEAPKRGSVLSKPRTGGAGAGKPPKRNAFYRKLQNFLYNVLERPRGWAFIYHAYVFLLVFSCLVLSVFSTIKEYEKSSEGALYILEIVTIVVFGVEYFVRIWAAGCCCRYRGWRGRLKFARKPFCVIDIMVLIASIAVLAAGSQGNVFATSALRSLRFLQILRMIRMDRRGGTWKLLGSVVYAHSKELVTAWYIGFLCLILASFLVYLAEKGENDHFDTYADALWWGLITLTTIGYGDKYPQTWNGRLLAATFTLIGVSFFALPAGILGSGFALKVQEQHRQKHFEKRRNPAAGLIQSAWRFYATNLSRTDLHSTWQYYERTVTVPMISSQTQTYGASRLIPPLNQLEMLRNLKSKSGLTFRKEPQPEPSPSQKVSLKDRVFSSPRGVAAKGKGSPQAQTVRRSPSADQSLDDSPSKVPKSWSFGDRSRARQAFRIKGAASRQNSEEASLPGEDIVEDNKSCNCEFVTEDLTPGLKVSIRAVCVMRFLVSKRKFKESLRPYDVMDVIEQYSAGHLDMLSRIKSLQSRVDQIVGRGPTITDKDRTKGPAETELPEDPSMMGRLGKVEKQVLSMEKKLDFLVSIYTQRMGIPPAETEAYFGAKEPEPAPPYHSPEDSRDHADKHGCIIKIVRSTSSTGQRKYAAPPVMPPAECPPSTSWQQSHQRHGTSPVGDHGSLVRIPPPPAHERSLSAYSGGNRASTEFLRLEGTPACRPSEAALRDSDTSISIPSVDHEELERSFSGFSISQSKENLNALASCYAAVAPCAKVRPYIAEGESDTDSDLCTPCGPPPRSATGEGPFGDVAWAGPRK

Row | SMILES | B-score
1 | COc1ccc(C(CNC(=O)COc2ccccc2OC)N2CCCCC2)cc1 (configuration not stated) | inactive
2 | O=C(Nc1ccon1)c1sc2ccccc2c1Cl | -0.39
3 | CCOC(=O)CN(C)Cc1c[nH]c2ccccc12 | inactive
4 | Cc1ccccc1NC(=O)CNc1ccccc1N1CCCCC1 | -5.56 (active)
5 | Cc1cccc(-[n+]2c(-c3cccc(Br)c3)[nH]c3nc4ccccc4nc32)c1 | -6.92 (active)
6 | CCOc1ccc(NC(=O)N(CCC(C)C)C(C)c2ccco2)cc1 (configuration not stated) | -2.46
7 | CCN(CC(=O)Nc1cc(Cl)ccc1C)C(=O)CN1C(=O)NC2(CCCC2)C1=O | -0.62
8 | COc1ccccc1C(=O)NC(CCSC)C(=O)NNC(=O)c1ccccc1C (configuration not stated) | inactive
9 | COc1ccc(-c2cnc(SCCNC(=O)c3ccc4c(c3)OCO4)[nH]2)cc1 | inactive
10 | CCCn1c(SCC(=O)Nc2cccc(C(=O)OCC)c2)nnc1-c1ccoc1C | -0.31
11 | CCOc1ccc(NS(=O)(=O)c2ccc(C(=O)NC3CCN(Cc4ccccc4)CC3)cc2)cc1 | inactive
12 | O=C(NCc1ccccn1)Nc1ccc(Cl)cc1 | inactive
13 | O=C(Nc1cccc(Cl)c1N1CCOCC1)c1ccc2c(c1)OCCO2 | -6.48 (active)
14 | CN1/C(=c2/s/c(=C3/C(=O)N(c4ccccc4)NC3=Nc3ccccc3)n(C)c2=O)C(C)(C)c2ccccc21 | -7.74 (active)
15 | CCc1noc(C)c1C(=O)Oc1ccc(N(C)S(=O)(=O)c2ccc(C)c(C)c2)cc1 | -6.86 (active)
16 | Cc1nc(-c2ccc(F)cc2)c(CC(=O)Nc2cccc(S(=O)(=O)N3CCOCC3)c2)s1 | -0.75
17 | CC1(c2ccccc2)CC(C)(C)N(C(=O)c2cc([N+](=O)[O-])cc([N+](=O)[O-])c2)c2ccccc21 (configuration not stated) | -1.63
18 | Cc1ccc(NC(=O)CN(C)C(=O)Cn2nnc(-c3ccccc3)n2)cc1 | inactive
19 | COc1ccccc1NC(=O)C(C)OC(=O)CC1CCCC1 (configuration not stated) | -1
20 | CC(C)OCCCNc1ncnc2c1[nH]c1ccc(F)cc12 | -0.41
21 | O=C(COC(=O)Cn1[nH]c(=O)c2ccccc2c1=O)Nc1c(Cl)cccc1C(F)(F)F | inactive

Row | SMILES | B-score
22 | CN(N)c1nc(N2CCCC2)nc(N2CCCC2)n1 | -0.33
23 | Cc1ccc(S(=O)(=O)N2CCN(C(=O)c3ccccc3-c3nc4ccccc4s3)CC2)c(C)c1 | -0.72
24 | Cc1ccc(CSCC(=O)N(C)CC(=O)Nc2ccc(C)cc2)cc1 | inactive
25 | CC(=O)c1c(C)[nH]c(C(=O)N2CCN(S(=O)(=O)c3ccc(F)c(F)c3)CC2)c1C | inactive
26 | O=C(Nc1ccccc1N1CCCC1)c1ccc(F)c(S(=O)(=O)N2CCOCC2)c1 | -0.88
27 | Cc1ccc2nc(COc3ccc(N(C)S(=O)(=O)c4ccccc4)cc3)cc(=O)n2c1 | inactive
28 | Cc1ccc(Cl)c(OCC(=O)N2CCc3ccccc3C2)c1 | -3.66
29 | CCN(Cc1ccccc1)S(=O)(=O)c1cc2c3c(c1)CCN3C(=O)CC2 | -0.41
30 | CCOC(=O)C1CCN(C(c2cc3cc(C)cc(C)c3[nH]c2=O)c2nnnn2C2CCCCC2)CC1 (configuration not stated) | -1.94
31 | C[C@H](NC(=O)c1ccccc1Cl)C(=O)OCCOc1cccc(Cl)c1 | -6.72 (active)
32 | O=C(Cc1c[nH]c2ccccc12)OCCOC(=O)Cc1c[nH]c2ccccc12 | -7.66 (active)
33 | Cc1cccc(N2CC(C(=O)Nc3ccccc3N3CCCC3)CC2=O)c1C (configuration not stated) | inactive
34 | O=C(Nc1ccccc1)N1CCN(C(=O)Nc2ccccc2)CC1 | inactive
35 | Cc1ccc(C2=Nc3c(ccc4ccccc34)C(c3ccncc3)=NN2)cc1 | -7.02 (active)
36 | CNS(=O)(=O)c1cccc(C(=O)NCC2CCCCC2)c1 | inactive
37 | Clc1ccccc1CSc1nnc(-c2ccco2)c(-c2ccco2)n1 | -9.12 (active)
38 | CCc1ccc(CN2C(=O)c3ccccc3C2C(=O)NCC2CCCO2)cc1 (configuration not stated) | inactive
39 | COc1ccccc1CCNC(=O)CN1C(=O)NC2(CCCC2)C1=O | inactive
40 | O=C(CN1CCN(c2ccc(O)cc2)CC1)Nc1cc(S(=O)(=O)N2CCOCC2)ccc1Cl | -0.82
41 | COCCNC(=O)COc1ccc(N(C)S(=O)(=O)c2ccc3ccccc3c2)cc1 | inactive
42 | C#CCNC(=O)[C@H](Cc1ccc(C(=O)c2ccccc2)cc1)NC(=O)OC(C)(C)C | inactive

Row | SMILES | B-score
43 | CCC(O)C1CCN(Cc2cn(-c3ccc(OC)cc3)nc2-c2cccc(F)c2)CC1 (configuration not stated) | inactive
44 | Cc1ccc(C(C(=O)NC2CCCC2)N(Cc2ccco2)C(=O)CCC(=O)Nc2ccccn2)cc1 (configuration not stated) | -1.92
45 | COc1ccc(C(=O)NC2CCCc3c2cnn3-c2cccc(C)c2C)c(OC)n1 (configuration not stated) | -6.25 (active)
46 | COc1ccc(N2CC(NS(=O)(=O)c3ccc4ccccc4c3)CC2=O)cc1 (configuration not stated) | -0.16
47 | O=C(NCCS(=O)(=O)N1CCN(c2ccc(F)cc2)CC1)c1ccc2c(c1)OCO2 | inactive
48 | CC(Oc1cccc(Cl)c1)C(=O)Nc1ccc(S(=O)(=O)Nc2ncccn2)cc1 (configuration not stated) | inactive
49 | CCCCN(C(=O)c1ccc(C)o1)c1c(N)n(CCCC)c(=O)[nH]c1=O | inactive
50 | CCC(=O)N1CCN(c2ccccc2NC(=O)COc2cccc(C)c2C)CC1 | -4.29
51 | CC1CCN(C(=O)c2ccc3c(c2)NC(=O)CN3)CC1 | -0.25
52 | CSc1ccccc1NC(=O)c1cnc2sc(C)cn2c1=O | inactive
53 | N#CC1(NC(=O)COC(=O)CSc2ccc(F)cc2)CCCCC1 | inactive
54 | Cc1ccc(N2C(=O)CC(Nc3cccc4ccccc34)C2=O)cc1 (configuration not stated) | -1.06
55 | COc1cccc(-c2cnc(OC(C)(C)C)nc2OC(C)(C)C)c1 | -7.02 (active)
56 | Cc1ccc2c(c1)N(CC(=O)N(Cc1ccccn1)Cc1ccco1)C(=O)C(C(C)C)O2 (configuration not stated) | -7.54 (active)
57 | Cc1cc(C)c(-c2csc(NC(=O)CCCc3nc4ccccc4c(=O)[nH]3)n2)c(C)c1 | inactive
58 | CCN(CC(=O)Nc1ccc(NC(C)=O)cc1)C(=O)C1CC(=O)N(Cc2ccc(C)cc2)C1 (configuration not stated) | -0.36
59 | COc1cc(C(=O)NCC(=O)N2CC=C(c3ccccc3)CC2)cc(OC)c1OC | inactive
60 | COc1ccccc1NC(=O)COC(=O)c1ccccc1SCC(=O)N1CCCC1 | inactive
61 | Cc1cc2oc(=O)cc(CN3CCN(Cc4ccccc4)CC3)c2cc1C | inactive
62 | COc1ccc(-c2n[nH]c(C)c2-c2ccccc2OC)c(O)c1 | inactive

— PubChem BioAssay AID2156 (Johns Hopkins Ion Channel Center, 2009)
